This is one part of a sample in which hits are shown more often than they occur.
U2OS ROS induce: raises reactive oxygen species in U2OS cancer cells | U2OS ROS induction, H2DCF-DA fluorescence | ROS induction (% of piperlongumine), % at 10 µM | hit rate 2% among 46,000 | AID 624156; in the data active = ROS induction above about 79%, passing the limit was not always enough
Each line names hits and unclear results; the compound was inactive in the other large screens.

C[C@@H]1CN([C@H](C)CO)C(=O)c2cccc(NC(=O)Nc3ccc(F)cc3)c2O[C@@H]1CN(C)S(=O)(=O)c1cn(C)cn1	none
COc1ccc(C#Cc2ccc3c(c2)[C@]2(C(=O)N3)[C@H](c3ccc(OCCO)cc3)N3[C@H](c4ccccc4)[C@H](c4ccccc4)OC(=O)[C@H]3[C@@H]2C(=O)N2CCN(c3ncccn3)CC2)cc1	none
COc1ccc([Si](C)(C)[C@@H]2[C@@H](CCO)O[C@]3(C(=O)N(C)c4ccccc43)[C@H]2C)cc1	none
COc1ccc([Si](C)(C)[C@H]2[C@H](CCn3cc(CCO)nn3)O[C@@]3(C(=O)N(Cc4ccc(N5CCOC5=O)cc4)c4ccccc43)[C@@H]2C)cc1	U2OS ROS induce 145
Cc1ccc(S(=O)(=O)Nc2ccc3c(c2)CC(=O)N([C@@H](C)CO)C[C@@H](C)[C@@H](CN(C)S(=O)(=O)c2cccs2)O3)cc1	none
C[C@@H]1CN([C@@H](C)CO)C(=O)c2cc(NC(=O)CCCCCC(=O)Nc3ccccc3N)ccc2O[C@@H]1CN(C)Cc1ccc2c(c1)OCO2	none
COC(=O)c1c(-c2ccc(Br)cc2)csc1NC(=O)C1CCCCC1C(=O)O (stereo not given)	none
Cc1cc(=O)[nH]c(Nc2nc(C)c3cccc(C)c3n2)n1	none
COc1ccc(C(=O)CC2(O)C(=O)N(CCCC#N)c3ccccc32)c(OC)c1 (stereo not given)	none
COc1ccc(NC(=O)N(C)C[C@@H]2Oc3ccc(NC(=O)c4ccncc4)cc3CC(=O)N([C@H](C)CO)C[C@H]2C)cc1	U2OS ROS induce 94
Cc1cc(C)c(OCC(O)CN2CCN(CCO)CC2)c(C)c1 (stereo not given)	none
COc1ccccc1-c1cc(C(F)F)n2ncc(C(=O)NCc3cccnc3)c2n1	U2OS ROS induce 115.9
C=CCN1C(=O)[C@]2(O[C@H](CCn3cc(CCO)nn3)[C@@H]([Si](C)(C)c3ccc(OC)cc3)[C@@H]2C)c2ccccc21	none
COCCOC(=O)N1C(=O)[C@@]2(c3cc(C#CCCO)ccc31)[C@H](C(N)=O)[C@H]1C(=O)O[C@H](c3ccccc3)[C@H](c3ccccc3)N1[C@@H]2c1ccc(OCCO)cc1	none
CCOC(=O)c1sc(SC)c2c1CCc1cnc(SC)nc1-2	none
O=C(CSc1nc(-c2ccccc2)cc(=O)[nH]1)Nc1ccccc1	none
Cn1cc(CCC(=O)NC2CCCCC2)c2ccccc21	none
CC(C)c1ccc(NC(=O)CSc2nnc(-c3ccc(Br)cc3)n2C)cc1	none
C[C@H]1CN([C@@H](C)CO)C(=O)c2cc(NC(=O)Cc3ccccc3)ccc2O[C@H]1CN(C)CC1CCCCC1	none
N#CC1=C(N)Nc2c(c(=O)oc3ccccc23)C1c1ccc(Br)cc1 (stereo not given)	U2OS ROS induce 81.0
CCc1cccc(NC(=O)O[C@H]2[C@H](OC(=O)Nc3ccccc3)[C@@H](OC(=O)Nc3ccccc3)[C@@H](OC)O[C@@H]2CO)c1	none
Cc1ccc(S(=O)(=O)c2cc3c(=O)n4ccccc4nc3n(Cc3ccccc3)c2=N)cc1	none
C[C@@H]1CN([C@@H](C)CO)C(=O)c2cccc(NS(=O)(=O)c3ccc(F)cc3)c2O[C@@H]1CN(C)Cc1ccncc1	none
CC1=C(C(=O)OCc2ccccc2)C(c2cccc(O)c2)C2=C(CC(c3ccccc3)CC2=O)N1 (stereo not given)	U2OS ROS induce 183
Cc1cc(C)nc(NS(=O)(=O)c2ccc(-n3c(-c4ccc5ccccc5n4)n[nH]c3=S)cc2)n1	none
Cc1cc(C)cc(-n2c(SCC(=O)NCc3ccc(F)cc3)nc3c(c2=O)SCC3)c1	none
CCCc1nc(C)c2c(=O)[nH]c(-c3cc(S(=O)(=O)N4CCN(CC)CC4)ccc3OCC)nn12	U2OS ROS induce 134
CCC(=O)NC(Nc1c(C)n(C)n(-c2ccccc2)c1=O)(C(F)(F)F)C(F)(F)F	none
C[C@@H]1CN([C@@H](C)CO)C(=O)CCCn2nncc2CO[C@@H]1CN(C)C(=O)Nc1ccc(C(C)(C)C)cc1	U2OS ROS induce 114
O=C(c1ccc(Br)cc1)c1cc2c(cc1Br)OCCCO2	U2OS ROS induce 131
COc1ccc(C)cc1S(=O)(=O)N1CCCC(C(=O)Nc2ccccc2)C1 (stereo not given)	none
C[C@@H]1CN([C@H](C)CO)C(=O)Cc2cc(NC(=O)Cc3cn(C)c4ccccc34)ccc2O[C@@H]1CN(C)Cc1ccc(-c2ccccc2)cc1	U2OS ROS induce 109.1
CC1(C)c2ccccc2N2CC(=O)NC21/C=C/c1ccc(N2CCOCC2)cc1 (stereo not given)	none
COC(=O)c1ccc(COc2ccc3c(c2)oc(=O)c2cc(OC)ccc23)o1	none
COc1cc(CO)ccc1OCC(=O)Nc1ccccc1F	none
CC(C)NC(=O)N(C)C[C@H]1Oc2ccc(NC(=O)Nc3ccccc3)cc2CC(=O)N([C@H](C)CO)C[C@H]1C	none
CCN(CC(=O)Nc1cc(Cl)ccc1OC)S(=O)(=O)c1ccc(C)cc1	none
COCCOC(=O)N1C(=O)[C@@]2(c3cc(C#CC4=CCCCC4)ccc31)[C@H](c1ccc(OCCO)cc1)N1[C@H](c3ccccc3)[C@H](c3ccccc3)OC(=O)[C@H]1[C@@H]2C(=O)N1CCc2cc(OC)c(OC)cc2C1	none
Cc1ccc(S(=O)(=O)Nc2ccc3c(c2)CC(=O)N([C@H](C)CO)C[C@@H](C)[C@H](CN(C)S(=O)(=O)c2cccs2)O3)cc1	none
C[C@@H]1CN([C@@H](C)CO)C(=O)Cc2cc(NC(=O)Cc3cn(C)c4ccccc34)ccc2O[C@@H]1CN(C)Cc1ccc(-c2ccccc2)cc1	U2OS ROS induce 85.4
COc1ccc(CN2C(=O)c3cccc4cccc(c34)C2=O)cc1S(=O)(=O)N1CCCCCC1	none
CCOC(=O)c1c(NC(C)=O)nc(SC)n1Cc1ccco1	none
Cc1noc(C)c1NC(=O)Nc1ccc2c(c1)CC(=O)N([C@H](C)CO)C[C@H](C)[C@H](CN(C)S(=O)(=O)c1cccs1)O2	none
CC(C)NC(=O)Nc1ccc2c(c1)CC(=O)N([C@@H](C)CO)C[C@H](C)[C@H](CN(C)Cc1ccncc1)O2	none
COc1ccc(NC(=O)N(C)C[C@@H]2Oc3ccc(NC(=O)NC(C)C)cc3CC(=O)N([C@@H](C)CO)C[C@@H]2C)cc1	none
Cc1ccc(S(=O)(=O)N(C)C[C@@H]2Oc3ccc(NS(=O)(=O)c4ccc(Cl)cc4)cc3CC(=O)N([C@H](C)CO)C[C@H]2C)cc1	none
C[C@H]1CN([C@@H](C)CO)C(=O)Cc2cc(NC(=O)Cc3cn(C)c4ccccc34)ccc2O[C@H]1CN(C)CC1CCCCC1	none
CC(C)NC(=O)Nc1ccc2c(c1)CC(=O)N([C@@H](C)CO)C[C@H](C)[C@H](CN(C)C(=O)Nc1ccccc1)O2	U2OS ROS induce 79
Cc1ccc(N2CC(C(=O)Nc3ccc(S(=O)(=O)NCC4CCCO4)cc3)CC2=O)cc1 (stereo not given)	none
COc1ccccc1OCCOc1ccc(-c2nc3sc4c(c3c(=O)[nH]2)CCCC4)cc1	none
COc1ccc(C2C(C(=O)O)c3ccccc3C(=O)N2Cc2ccc(Cl)cc2)cc1 (stereo not given)	none
Cc1ccc(S(=O)(=O)Nc2ccc3c(c2)CC(=O)N([C@H](C)CO)C[C@H](C)[C@H](CN(C)S(=O)(=O)c2cccs2)O3)cc1	U2OS ROS induce 96
C[C@@H]1CN([C@H](C)CO)C(=O)Cc2cc(NC(=O)Cc3cn(C)c4ccccc34)ccc2O[C@@H]1CN(C)Cc1ccc(Oc2ccccc2)cc1	U2OS ROS induce 130.6
COc1ccc(CN(C)C[C@H]2Oc3ccc(NC(=O)Cc4cn(C)c5ccccc45)cc3CC(=O)N([C@H](C)CO)C[C@H]2C)cc1	none
COc1ccc(CCN2C(=O)C(NC(=O)C(C)(C)C)(C(F)(F)F)C3=C2CC(C)(C)CC3=O)cc1OC (stereo not given)	none
CC1(C)[C@H]2CC=C(/C=N\NC(=O)CCCCCCC(=O)O)[C@@H]1C2	none

Source: PubChem (Broad Institute)
